Measured values as given in PubChem BioAssay AID431 (Sanford-Burnham Center for Chemical Genomics, 2006).
In all, about 63,000 compounds went through this assay and about 1,100 (1.7%) were called active. Many of the other results were omitted from the sample, so actives are more common in it than they were. Measured potencies and affinities stand elsewhere. Values without a mark were called inactive.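 The calls were made as follows: active = compounds whose percent cytotoxicity in the single-dose primary screen, scaled between solvent and toxic-drug controls, exceeds 50; inactive = the rest.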

Assay: cytotoxicity in KRAS-transformed pancreatic duct cells, primary screen, cell-based, fluorescence, HTS (AID 431);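 also: 0% = DMSO solvent wells and 100% = doxorubicin-treated wells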
Settings: HPDE-C7K KRASV12 cells, Alamar Blue viability, 48 h; at 10 µM; active compounds read high

With CN1CCN(C2=Nc3ccccc3Oc3ccc(Cl)cc32)CC1 as the compound, how does the cytotoxicity read?
The cytotoxicity was -3.2%.

Which cytotoxicity does the source give for CCOC(=O)N1CCC(NC(=O)C2=C(C)C(=O)OC23CCC(C)CC3)CC1 (stereo not given) here?
Its cytotoxicity is -10.3%.

For O=C(N1CCOCC1)N1CCN(S(=O)(=O)N2CCOCC2)CC1, which cytotoxicity is on record?
Its cytotoxicity is -4.2%.

Which cytotoxicity does the source give for CN1CCN(C(=O)CSc2nc(-c3cccs3)ccc2C#N)CC1 here?
Its cytotoxicity is 15.2%.

Which cytotoxicity does the source give for CCCn1c(N)c(C(=O)CSc2nnc(-c3ccco3)n2Cc2ccccc2)c(=O)[nH]c1=O here?
The cytotoxicity was -9.1%.

Which cytotoxicity does the source give for Cc1cc(C)c2c(=O)n(CC(=O)NCCCN3CCOCC3)sc2n1 here?
The cytotoxicity was 20.5%.

With O=C1CSC(c2ccco2)N1 (stereo not given) as the compound, how does the cytotoxicity read?
Its cytotoxicity is -1.3%.

For Cc1[nH]c(=S)[nH]c(=O)c1Cc1ccccc1, which cytotoxicity is on record?
Its cytotoxicity is -7.5%.

For COc1cc(C)c(CNc2ccc(OC)c(OC)c2)cc1C, which cytotoxicity is on record?
Its cytotoxicity is 21.6%.

For Cc1noc(C)c1COC(=O)CCc1nc2ccccc2s1, which cytotoxicity is on record?
Its cytotoxicity is -2.7%.

With N#CC1=C(N)NC(SCc2ccccc2)=C(C#N)C12CCCCC2 as the compound, how does the cytotoxicity read?
Its cytotoxicity is 78.5% (active).

For COC(=O)c1ccc(CSc2nc3c(cnn3-c3ccc(C)c(C)c3)c(=O)[nH]2)o1, which cytotoxicity is on record?
Its cytotoxicity is 8%.

For CC(C)OC(=O)CSc1nnc(-c2ccc(Cl)cc2Cl)n1N, which cytotoxicity is on record?
Its cytotoxicity is -9.9%.

With CC1(N2CCOCC2)CC2(O)C(=[N+]1[O-])CCc1nonc12 (stereo not given) as the compound, how does the cytotoxicity read?
The cytotoxicity was 17.7%.

For CCN1CCN(c2c(Cl)cccc2NC(=O)c2ccc(Br)o2)CC1, which cytotoxicity is on record?
The cytotoxicity was 10%.

Which cytotoxicity does the source give for CCc1c(C)nc2cc(-c3ccc(OC)c(OC)c3)nn2c1N1CCCC1 here?
The cytotoxicity was 19.1%.

Which cytotoxicity does the source give for O=C(CN1CCN(C(=O)c2ccccc2F)CC1)Nc1ccc(Br)cc1 here?
The cytotoxicity was -5.9%.

With CCOc1ccc2nc(-c3ccccc3)[nH]c2c1 as the compound, how does the cytotoxicity read?
The cytotoxicity was 57.3% (active).

With CC(C)OCCCNC(=O)CN1C(=O)CC(C)(C)S(=O)(=O)c2ccccc21 as the compound, how does the cytotoxicity read?
The cytotoxicity was 3.7%.

For Cc1cc(NC(=O)CSc2nc(-c3ccccc3)cs2)no1, which cytotoxicity is on record?
Its cytotoxicity is -7.6%.

With CCCCCc1c(C)nc(NCc2ccccc2)[nH]c1=O as the compound, how does the cytotoxicity read?
The cytotoxicity was 2.9%.

For O=C(CC(NS(=O)(=O)c1ccc(Cl)cc1)c1ccco1)NCc1cccnc1 (stereo not given), which cytotoxicity is on record?
Its cytotoxicity is -10.2%.

Which cytotoxicity does the source give for Cc1cc(C)n(CC(O)Cn2c3ccccc3c3ccccc32)c(=O)n1 (stereo not given) here?
Its cytotoxicity is 11.5%.

Which cytotoxicity does the source give for O=C(Nc1ccccc1-c1nc2ccccc2s1)c1ccco1 here?
Its cytotoxicity is 7.5%.

With Nc1nc(-c2ccccc2Br)cs1 as the compound, how does the cytotoxicity read?
The cytotoxicity was 15.5%.

For COc1cc(C)c(C#N)c(OC)n1, which cytotoxicity is on record?
The cytotoxicity was 0%.

For Cc1cc(N2CCN(C(c3ccccc3)c3ccc(Cl)cc3)CC2)n2ncnc2n1 (stereo not given), which cytotoxicity is on record?
Its cytotoxicity is 8.1%.

With O=C(c1ccco1)N1CCN(c2ncnc3c2[nH]c2ccc(Br)cc23)CC1 as the compound, how does the cytotoxicity read?
Its cytotoxicity is 10%.

For Cc1cc(C(=O)Oc2ccccc2C(=O)O)c(C)o1, which cytotoxicity is on record?
The cytotoxicity was -8%.

Which cytotoxicity does the source give for CC(C)CCOc1cccc(OCC(=O)N(C)C2CCS(=O)(=O)C2)c1 (stereo not given) here?
The cytotoxicity was 4.8%.

Which cytotoxicity does the source give for CCC1CCCCN1C(=O)CSc1nc(N)c(NC(=O)c2ccco2)c(=O)[nH]1 (stereo not given) here?
The cytotoxicity was -21.6%.

For COc1ccc(OC)c(Nc2nc(-c3cccs3)cs2)c1, which cytotoxicity is on record?
Its cytotoxicity is 54.9% (active).

Which cytotoxicity does the source give for c1ccc(-c2ccc(-c3nc(-c4ccccn4)no3)cc2)cc1 here?
The cytotoxicity was -2.8%.

Which cytotoxicity does the source give for CN(C)S(=O)(=O)c1ccc(-c2ccccc2)cc1 here?
The cytotoxicity was -6.1%.

Which cytotoxicity does the source give for CCN(CC)c1ccc(NC(=O)C2CCCN(S(=O)(=O)c3cccnc3)C2)c(C)c1 (stereo not given) here?
Its cytotoxicity is -9.5%.

For COc1ccc(COC(=O)c2ccc(N3CCCC3=O)cc2)cc1F, which cytotoxicity is on record?
Its cytotoxicity is 0.9%.

Which cytotoxicity does the source give for Cn1c(Sc2nc3ccccc3n2C)nc2ccccc21 here?
Its cytotoxicity is 21.7%.

Which cytotoxicity does the source give for Cc1cccc(S(=O)(=O)C(C#N)c2nc3ccccc3nc2N2CC(C)OC(C)C2)c1 (stereo not given) here?
The cytotoxicity was 7.7%.

Which cytotoxicity does the source give for Cc1n[nH]c(C)c1Cc1ccc(C(=O)O)cc1 here?
Its cytotoxicity is -13.2%.

For CCOc1ccc(-c2n[nH]c(C)c2-c2ccccc2OC)c(O)c1, which cytotoxicity is on record?
Its cytotoxicity is -3.5%.

With COc1ccc(OC)c2c(N)c(C#N)c(C(F)(F)C(F)(F)F)nc12 as the compound, how does the cytotoxicity read?
Its cytotoxicity is 2.9%.

For Cc1c(C(=O)N2CCOCC2)[nH]c2c1C(=O)CC(c1ccccc1Cl)C2 (stereo not given), which cytotoxicity is on record?
The cytotoxicity was 55.9% (active).

For CCc1nnc(NC(=O)CSc2nnc(-c3ccccc3O)n2-c2ccc(C)cc2)s1, which cytotoxicity is on record?
The cytotoxicity was -7.5%.

Which cytotoxicity does the source give for CCN(Cc1ccccc1)S(=O)(=O)c1ccc(C(=O)Nc2nnc(C3CC3)o2)cc1 here?
Its cytotoxicity is 6.4%.

Which cytotoxicity does the source give for O=C1COc2ccc(C(=O)c3ccccc3)cc2CN1 here?
The cytotoxicity was -4.7%.

For CCOC(=O)Cn1nnnc1C(CC)N(Cc1cccs1)Cc1cc2cc(C)ccc2[nH]c1=O (stereo not given), which cytotoxicity is on record?
The cytotoxicity was -3.3%.

Which cytotoxicity does the source give for O=C1c2ccncc2C(=O)N1C1CCCCC1 here?
The cytotoxicity was 2.8%.

Which cytotoxicity does the source give for COc1ccc(OC)c(NC(=O)c2cc3ccccc3o2)c1 here?
Its cytotoxicity is -12.4%.

With CCOc1cc(N2CCOCC2)c(OCC)cc1NC(=O)CN1CCc2ccccc2C1 as the compound, how does the cytotoxicity read?
Its cytotoxicity is 9.3%.

For CCOc1ccc(CNC(=O)NS(=O)(=O)c2ccc(OC)cc2)cc1, which cytotoxicity is on record?
Its cytotoxicity is -11.3%.

With CCN(CC)CCNc1nc(-c2ccco2)c2c(c1C#N)CC(C)(C)OC2 as the compound, how does the cytotoxicity read?
The cytotoxicity was -15.7%.

Which cytotoxicity does the source give for O=C(Nc1nnc(-c2ccco2)o1)C1CCCCC1 here?
The cytotoxicity was 4.3%.

For COc1ccc(CCNC2CC(=O)N(CCc3ccc(OC)c(OC)c3)C2=O)cc1OC (stereo not given), which cytotoxicity is on record?
Its cytotoxicity is 6.1%.

Which cytotoxicity does the source give for CCCn1c(NCc2ccco2)nc2ccccc21 here?
Its cytotoxicity is -3.7%.

With O=C(O)c1ccc(CN2C(=O)CSC2=S)cc1 as the compound, how does the cytotoxicity read?
The cytotoxicity was -5.7%.

With O=C(c1ccc(COc2ccccc2Cl)o1)N1CCN(Cc2ccc3c(c2)OCO3)CC1 as the compound, how does the cytotoxicity read?
Its cytotoxicity is 65.1% (active).

Which cytotoxicity does the source give for Cc1cc(N2CCN(c3cccc(C(F)(F)F)c3)CC2)n2ncnc2n1 here?
The cytotoxicity was -14.7%.

Which cytotoxicity does the source give for Cc1ccc(Nc2nc(N3CCOCC3)c3ccccc3n2)cc1 here?
Its cytotoxicity is 28.7%.

Which cytotoxicity does the source give for CC(=O)Nc1nc(C)c(-c2csc(Nc3ccc(O)cc3)n2)s1 here?
The cytotoxicity was 63.2% (active).

For Cc1ccc(CNc2ccc3c(c2)OCO3)cc1, which cytotoxicity is on record?
The cytotoxicity was 28.9%.

With Cc1ccc2c(c1)N(CCC(=O)NCc1ccc3c(c1)OCO3)C(=O)CO2 as the compound, how does the cytotoxicity read?
The cytotoxicity was -4.5%.

With O=S(=O)(c1ccc(F)cc1)N1CCN(c2ncnc3c2cnn3-c2ccccc2)CC1 as the compound, how does the cytotoxicity read?
Its cytotoxicity is -6.5%.

With CCn1cc(C(=O)NCCc2ccccc2)c(=O)c2cc(F)c(N3CCN(C)CC3)cc21 as the compound, how does the cytotoxicity read?
Its cytotoxicity is 50.5% (active).

With O=C(CSc1ncc(-c2ccc(F)cc2)[nH]1)Nc1cccc(O)c1 as the compound, how does the cytotoxicity read?
Its cytotoxicity is 25.6%.

With Cc1ccc2nc(SCC(=O)O)nc(C)c2c1 as the compound, how does the cytotoxicity read?
The cytotoxicity was -14.7%.

Which cytotoxicity does the source give for COc1ccc(-n2nnnc2-c2cccnc2)cc1 here?
Its cytotoxicity is 0.7%.

Which cytotoxicity does the source give for Cn1nccc1/C=C(/C#N)S(=O)(=O)c1ccccc1 here?
The cytotoxicity was -21.9%.

For O=C(COc1ccccc1)Nc1ccccc1N1CCCCC1, which cytotoxicity is on record?
Its cytotoxicity is -5.3%.

For COc1ccc(OC)c(S(=O)(=O)NCc2cccnc2)c1, which cytotoxicity is on record?
The cytotoxicity was -4.2%.

For CCSc1ccccc1C(=O)Nc1cc(C)on1, which cytotoxicity is on record?
Its cytotoxicity is -0.6%.

For CN(C)C=Nc1ncc2c([nH]c3ccccc32)c1C#N, which cytotoxicity is on record?
The cytotoxicity was 19.8%.

With CC(C)Oc1ccccc1C1CC(=O)Nc2cc3c(cc21)OCCO3 (stereo not given) as the compound, how does the cytotoxicity read?
The cytotoxicity was 45.7%.

Which cytotoxicity does the source give for O=C(Nc1ccc(OC(=O)c2ccco2)cc1)c1ccco1 here?
Its cytotoxicity is -0.1%.

With CC(C)OC(=O)CCC1(C(=O)O)CCC(=O)NC1 (stereo not given) as the compound, how does the cytotoxicity read?
The cytotoxicity was -7.1%.

Which cytotoxicity does the source give for O=C(Nc1ccc2nc(-c3ccco3)c(-c3ccco3)nc2c1)N1CCCCCC1 here?
Its cytotoxicity is 38.8%.

With O=C(NCc1ccccc1)c1cccc(NC(=O)c2ccco2)c1 as the compound, how does the cytotoxicity read?
Its cytotoxicity is 35.4%.

For Cc1nnc2ccc(N3CCN(c4cccc(C(F)(F)F)c4)CC3)nn12, which cytotoxicity is on record?
Its cytotoxicity is 3.9%.

For N#CC1=C(N)SC(N)=C(C#N)C1CCC1CCCCC1, which cytotoxicity is on record?
Its cytotoxicity is 35.2%.

Which cytotoxicity does the source give for C=CCn1c(SCc2csc(C)n2)nc2scc(-c3ccc(C)o3)c2c1=O here?
Its cytotoxicity is 80.2% (active).

With CCCCc1c(C)nc(N)[nH]c1=O as the compound, how does the cytotoxicity read?
The cytotoxicity was 1.6%.

For CC1(C)CC(=O)C(C=Nc2ccc3[nH]ncc3c2)=C(O)C1, which cytotoxicity is on record?
The cytotoxicity was 14.8%.

For CCn1ncc(C2=NOC(C(=O)NCc3ccc(OC)cc3)C2)c1C (stereo not given), which cytotoxicity is on record?
Its cytotoxicity is 23.7%.

With O=S1(=O)CC(O)C(N2CCC(c3ccccc3)CC2)C1 (stereo not given) as the compound, how does the cytotoxicity read?
The cytotoxicity was -1.5%.

Which cytotoxicity does the source give for COc1c(C)cc(Br)cc1C(=O)Nc1ccc(N2CCN(S(C)(=O)=O)CC2)cc1 here?
Its cytotoxicity is 1.2%.

With CCCOC(=O)C1=C(C)NC2=C(C(=O)C(C(=O)OC)C(C)C2)C1c1ccc(N(CC)CC)cc1 (stereo not given) as the compound, how does the cytotoxicity read?
Its cytotoxicity is -15.1%.

With O=S(=O)(Nc1ccc(-c2cn3ccsc3n2)cc1)c1ccc2c(c1)OCCO2 as the compound, how does the cytotoxicity read?
The cytotoxicity was 53.9% (active).

For O=C1SC(SCc2ccccc2)=N/C1=C\c1ccco1, which cytotoxicity is on record?
The cytotoxicity was 42.6%.

Which cytotoxicity does the source give for CCOc1ccc(C2CC(=O)c3c([nH]c(C(=O)OC)c3C)C2)cc1OC (stereo not given) here?
Its cytotoxicity is 6.3%.

For O=C(/C=C/Nc1cccc(O)c1)c1ccccc1, which cytotoxicity is on record?
Its cytotoxicity is 15%.

Which cytotoxicity does the source give for CCc1ccc2c(COn3nnc4ccc(S(=O)(=O)N(C)C)cc43)cc(=O)oc2c1 here?
Its cytotoxicity is 62% (active).

Which cytotoxicity does the source give for COC(=O)C1=C(C)NC(C)=C(C(=O)OC)C1c1ccc(OC(=O)c2ccco2)cc1 here?
The cytotoxicity was 11%.

With CC(=O)NC(CC(C)C)C(=O)NC(=O)NCc1ccccc1 (stereo not given) as the compound, how does the cytotoxicity read?
Its cytotoxicity is 15.8%.

For COc1cc(NC(=O)NCc2ccncc2)cc(OC)c1OC, which cytotoxicity is on record?
Its cytotoxicity is -5.3%.

With COc1ccc(OCCC(=O)Nc2cc(C)on2)cc1 as the compound, how does the cytotoxicity read?
The cytotoxicity was 1.4%.

With Cc1cc(C)c2[nH]c(=O)c(C(c3nnnn3Cc3ccc4c(c3)OCO4)N3CCC(C)CC3)cc2c1 (stereo not given) as the compound, how does the cytotoxicity read?
The cytotoxicity was -17.3%.

For COC(=O)C1=C(N)Oc2cc(C)oc(=O)c2C1c1ccncc1 (stereo not given), which cytotoxicity is on record?
The cytotoxicity was -2.1%.

Which cytotoxicity does the source give for O=C(Cc1cccs1)NCc1ccc2c(c1)OCO2 here?
Its cytotoxicity is -5.9%.

Which cytotoxicity does the source give for CC(C)CNC(=O)c1c(N)n(/N=C/c2ccccn2)c2nc3ccccc3nc12 here?
Its cytotoxicity is 1.7%.

For Oc1ccccc1-c1cc(-c2cccc(F)c2)n[nH]1, which cytotoxicity is on record?
Its cytotoxicity is 16.2%.

With FC(F)(F)c1cc(-c2ccco2)nc(NCc2ccco2)n1 as the compound, how does the cytotoxicity read?
Its cytotoxicity is -0.2%.
